Data from PubChem BioAssay (NCATS).
Results filed as inconclusive are left out. The source made the active and inactive calls. Unless noted, calls come from the whole dose curve; as a rule, active = well fitted curve in either direction with a large enough effect (not every such curve was filed as active); inconclusive = small, poorly fitted or top-dose-only effect, or another doubt; inactive = flat fitted curve, though single readings scatter.

Tests used:
[1] = biological target: Lysosomal acid glucosylceramidase (Homo sapiens) (UniProt P04062); assay: Glucocerebrosidase-p2 (AID 348; in the data active = potency below about 10 µM; note: potency is the fitted concentration of half-maximal effect); conditions: purified GBA, blue fluorogenic substrate, 40 min
Outline: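 Compounds titrated from 0.6 nM upwards against 0.2 nM enzyme in pH 5.9 citric acid/KH2PO4, taurocholate, tween-20; blue fluorogenic substrate 80 uM, 40 min room temperature, stopped and read Ex 365/Em 440 for AC50.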

[2] = AP1 Signaling Pathway (AID 357); conditions: ME-180 AP-1-bla reporter, EGF-induced, beta-lactamase ratio, 5 h; at 7.69 µM (top of the series) unless noted;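 note: ME-180 reporter cells stimulated with EGF at its EC50 level; % is set by controls: 0 for no effect and ±100 for the full control effect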
Outline: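 Beta-lactamase reporter under AP-1 response element, ME-180 background. Stimulus: EC50 EGF. Compound exposure 5 h, 37 °C. Detection: CCF4, 2.5 h RT, 460/530 nm. Values: AC50 from titration.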

[3] = NFAT Signaling Pathway (AID 444); conditions: Jurkat NFAT-bla M1, carbachol, beta-lactamase ratio, 5 h; at 7.69 µM (top of the series) unless noted;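 note: carbachol stimulus at about its EC50 of 1 µM final; % is set by controls: 0 for no effect and ±100 for the full control effect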
Outline: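 Jurkat cells carrying an NFAT-driven β-lactamase reporter and co-transfected muscarinic M1 receptor were treated with compound plus carbachol (1 uM final, an EC50 level) for 5 h at 37 °C. CCF4 loading followed for 1 h at RT; 460/530 nm ratio gave %activity.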

[4] = biological target: Glucocorticoid receptor (Homo sapiens) (UniProt P04150); assay: GR-EFC Redistribution (AID 451; calls by dose curve; note: potency is the fitted concentration of half-maximal effect); conditions: CHO-K1 GR-EFC translocation, beta-gal luminescence, 2 h
Outline: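 CHO-K1 cells stably expressing nuclear-localized β-gal enzyme acceptor and GR fused C-terminally to the enzyme donor fragment; ligand-driven nuclear translocation restores β-gal by complementation. Compounds titrated up to 46 uM final, 2 h at 37 °C; luminescence read.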

[5] = biological target: Mitogen-activated protein kinase 10 (Mus musculus) (UniProt Q61831); assay: JNK3 AlphaScreen Assay (AID 530); conditions: JNK3 lysate, c-Jun phosphorylation; series mostly up to 57.1 µM;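 note: kinase came from lysate of stimulated human HepG2 cells; signal reports phosphorylation of biotinylated GST-cJun 1-79 at Ser73 with 10 µM ATP; % is set by controls: 0 for no effect and ±100 for the full control effect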
Outline: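 JNK3 came from HepG2 lysates pre-activated with IL-1beta and TNF-alpha and phosphorylated biotinylated GST-cJun (1-79) at 10 uM ATP, pH 7.6, room temperature. Compounds were titrated. AlphaScreen signal used anti-phospho-cJun (Ser73) antibody.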

[6] = biological target: 3',5'-cyclic-AMP phosphodiesterase 4B (Homo sapiens) (UniProt Q07343); assay: qHTS Assay for Inhibitors of PDE-IV (AID 607; active = well fitted activation curve with a large enough effect in the main read-out, with a control signal flat, not every such curve was filed as active; note: % of control where 0% means no effect); conditions: HEK293 ACTOne CNG channel cells, membrane potential fluorescence; series mostly up to 22.9 µM
Outline: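 HEK293 ACTOne cells with CNG channel (1000/well), endogenous PDE4; membrane potential dye, compounds up to 22.9 uM final. Fluorescence Ex 535/Em 590; RO 20-1724 (100 uM final) as reference.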

[7] = qHTS Assay for Lipid Storage Modulators (AID 1519; calls by dose curve); conditions: Drosophila S3 cells, BODIPY lipid droplet/cell ratio, laser cytometry, cells loaded with oleic acid; for activity change, negative = inhibition: at 57.5 µM (top of the series)
Outline: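 Cells seeded at 5,000 per well were treated with compounds over a concentration series and loaded with oleic acid (400 uM, as added). Lipid droplet fluorescence (488 nm excitation, 500-530 nm channel) was read by laser-scanning cytometry and normalized to 20 uM Triacsin C.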

[8] = Primary qHTS for small molecule stabilizers of the endoplasmic reticulum resident proteome: Secreted ER Calcium Modulated Protein (SERCaMP) assay (AID 1508630; active = well fitted inhibition curve with a large enough effect; note: % is set by controls: 0 for no effect and ±100 for the full control effect); conditions: SH-SY5Y GLuc-SERCaMP (Gaussia luciferase released on ER calcium loss) secretion, thapsigargin, luminescence; series mostly up to 38.4 µM
Outline: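 GLuc-SERCaMP-expressing SH-SY5Y cells, pretreated 16 h with compound, are challenged with thapsigargin to empty ER calcium stores; after 4 h, coelenterazine is added directly to the medium and luminescence is imaged.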

[9] = Stat Signaling Pathway (AID 446); conditions: ME-180 SIE beta-lactamase reporter, IL-6 stimulated, 5 h; at 7.69 µM (top of the series) unless noted
Outline: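 ME-180 cells carrying a SIE-driven beta-lactamase reporter are stimulated with 40 pM IL-6 for 5 h at 37C in the presence of compound. The 460/530 nm FRET substrate ratio is read after 2.5 h at RT. Data are normalised to 300 pM IL-6 and to 125 nM JAK inhibitor controls.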

[10] = biological target: Glucocorticoid receptor (Homo sapiens) (UniProt P04150); assay: GR-GFP Redistribution (AID 450;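 active = compounds whose dose series gives a full or clear partial fitted curve of increased nuclear translocation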; note: potency is the fitted concentration of half-maximal effect); conditions: U2OS GR-GFP nuclear translocation, laser cytometry, 2 h
[11] = biological target: Cytochrome P450 2C9 (Homo sapiens) (UniProt P11712); assay: qHTS Assay for Inhibitors and Substrates of Cytochrome P450 2C9 (AID 883; active = well fitted inhibition curve with a large enough effect; note: % is set by controls: 0 for no effect and ±100 for the full control effect; nearly all actives have a fitted effect of over 60% in size); conditions: recombinant CYP2C9, luciferin-H luminescence, 60 min; series mostly up to 57.1 µM
Outline: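 CYP2C9 deoxyluciferin hydroxylation, 37C, 60 min with NADPH regeneration; 10nM enzyme, 100uM Luciferin-H (KM). Glo detection reagent stopped reaction; luminescence normalized to sulphaphenazole (57uM) full inhibition.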

[12] = qHTS Assay for Identification of Small Molecule Agonists for Hypoxia Response Element Signaling Pathway (AID 914; active = well fitted activation curve with a large enough effect in the signal ratio, with a control signal flat, not every such curve was filed as active; the % refers to the signal ratio; note: potency is the fitted concentration of half-maximal effect); conditions: ME-180 (cervical carcinoma) HRE-bla reporter, beta-lactamase ratio, CoCl2, 17 h; activation: stronger effect = higher value
Outline: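 qHTS titration; ME-180 HRE-bla cells; EC50 CoCl2 co-treatment, 17 h at 37 degrees Celsius; CCF4 dye, ex 405nm, em 460nm and 530nm; %Activity from ratio; AC50.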

[13] = measured here: cell count channel max response
[14] = measured here: lipid channel max response

3',5'-cyclic-AMP phosphodiesterase 4B (Homo sapiens), sequence (Q07343 whole entry, looked up): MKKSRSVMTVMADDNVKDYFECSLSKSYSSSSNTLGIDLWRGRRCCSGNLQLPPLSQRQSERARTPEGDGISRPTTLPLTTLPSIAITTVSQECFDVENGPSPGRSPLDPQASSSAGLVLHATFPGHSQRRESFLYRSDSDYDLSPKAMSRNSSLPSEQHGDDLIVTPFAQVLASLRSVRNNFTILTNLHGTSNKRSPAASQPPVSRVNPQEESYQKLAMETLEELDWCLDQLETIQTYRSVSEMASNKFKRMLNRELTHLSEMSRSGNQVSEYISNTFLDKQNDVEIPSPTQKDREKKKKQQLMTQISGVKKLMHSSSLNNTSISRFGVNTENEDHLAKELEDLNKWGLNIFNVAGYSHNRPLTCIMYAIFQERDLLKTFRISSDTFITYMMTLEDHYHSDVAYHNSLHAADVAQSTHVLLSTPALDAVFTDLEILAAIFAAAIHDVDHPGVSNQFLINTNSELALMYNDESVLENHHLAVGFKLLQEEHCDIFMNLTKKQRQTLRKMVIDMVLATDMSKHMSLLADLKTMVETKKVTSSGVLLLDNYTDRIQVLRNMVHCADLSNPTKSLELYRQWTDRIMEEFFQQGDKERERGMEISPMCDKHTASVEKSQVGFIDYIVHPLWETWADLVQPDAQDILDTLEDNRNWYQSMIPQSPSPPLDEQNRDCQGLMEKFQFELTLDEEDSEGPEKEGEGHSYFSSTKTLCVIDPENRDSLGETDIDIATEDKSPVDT
Lysosomal acid glucosylceramidase (Homo sapiens), sequence (P04062 whole entry, looked up): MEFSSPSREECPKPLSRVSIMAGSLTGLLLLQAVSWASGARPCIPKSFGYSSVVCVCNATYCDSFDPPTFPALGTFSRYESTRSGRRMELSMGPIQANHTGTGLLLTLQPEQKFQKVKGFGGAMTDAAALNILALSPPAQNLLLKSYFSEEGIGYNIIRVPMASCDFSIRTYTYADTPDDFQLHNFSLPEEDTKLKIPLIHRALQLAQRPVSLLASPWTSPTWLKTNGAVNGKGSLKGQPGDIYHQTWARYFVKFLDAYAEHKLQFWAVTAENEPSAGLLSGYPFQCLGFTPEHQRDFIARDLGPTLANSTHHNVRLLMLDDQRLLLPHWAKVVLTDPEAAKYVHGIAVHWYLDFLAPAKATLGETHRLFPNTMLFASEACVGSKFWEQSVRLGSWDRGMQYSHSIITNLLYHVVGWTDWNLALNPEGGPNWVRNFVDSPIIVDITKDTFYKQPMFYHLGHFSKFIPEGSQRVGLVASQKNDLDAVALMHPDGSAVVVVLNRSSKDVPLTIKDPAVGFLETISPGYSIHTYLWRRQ
Glucocorticoid receptor (Homo sapiens), sequence (P04150 whole entry, looked up, the tested form may be a part): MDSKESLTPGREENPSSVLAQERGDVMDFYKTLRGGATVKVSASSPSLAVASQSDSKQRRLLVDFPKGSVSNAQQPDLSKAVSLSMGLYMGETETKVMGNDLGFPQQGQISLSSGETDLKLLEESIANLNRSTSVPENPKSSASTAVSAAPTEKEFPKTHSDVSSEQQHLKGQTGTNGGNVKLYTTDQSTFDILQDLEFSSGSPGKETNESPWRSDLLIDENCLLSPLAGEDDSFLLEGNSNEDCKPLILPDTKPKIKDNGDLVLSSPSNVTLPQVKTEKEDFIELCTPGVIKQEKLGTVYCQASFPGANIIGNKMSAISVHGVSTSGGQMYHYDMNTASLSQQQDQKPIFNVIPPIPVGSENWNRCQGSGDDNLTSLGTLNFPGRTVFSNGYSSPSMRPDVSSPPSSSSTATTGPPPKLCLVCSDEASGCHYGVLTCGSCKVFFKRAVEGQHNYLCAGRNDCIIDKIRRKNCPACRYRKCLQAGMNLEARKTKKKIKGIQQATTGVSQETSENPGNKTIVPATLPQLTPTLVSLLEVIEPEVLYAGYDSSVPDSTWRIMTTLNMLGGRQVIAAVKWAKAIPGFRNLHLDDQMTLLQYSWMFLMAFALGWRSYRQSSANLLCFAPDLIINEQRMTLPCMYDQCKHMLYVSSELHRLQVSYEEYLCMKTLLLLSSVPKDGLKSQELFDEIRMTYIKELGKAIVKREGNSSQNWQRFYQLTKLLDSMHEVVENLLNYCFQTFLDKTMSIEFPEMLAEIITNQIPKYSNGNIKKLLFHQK
Cytochrome P450 2C9 (Homo sapiens), sequence (P11712 whole entry, looked up): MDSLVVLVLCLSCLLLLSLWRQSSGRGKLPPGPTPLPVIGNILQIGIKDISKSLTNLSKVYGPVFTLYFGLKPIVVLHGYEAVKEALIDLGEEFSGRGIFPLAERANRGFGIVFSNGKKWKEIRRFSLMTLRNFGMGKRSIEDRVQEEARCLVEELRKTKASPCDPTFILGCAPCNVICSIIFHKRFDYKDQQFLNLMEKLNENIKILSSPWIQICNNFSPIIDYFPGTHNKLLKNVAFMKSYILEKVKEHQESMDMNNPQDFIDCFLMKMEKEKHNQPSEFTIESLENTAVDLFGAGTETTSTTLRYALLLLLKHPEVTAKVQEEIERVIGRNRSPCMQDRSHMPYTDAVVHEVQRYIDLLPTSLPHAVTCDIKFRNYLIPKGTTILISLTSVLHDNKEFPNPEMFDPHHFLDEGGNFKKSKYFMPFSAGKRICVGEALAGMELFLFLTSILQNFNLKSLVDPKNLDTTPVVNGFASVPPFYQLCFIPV

Row | Compound | Potency [1] | activity change, negative = inhibition [2] | activity change, negative = inhibition [3] | Potency [4] | Potency [5] | Potency [6] | activity change, negative = inhibition [7] | max response [7, 13] [%] | max response [7, 14] [%] | outcome [8] | activity, negative = inhibition [9] | Potency [10] | Potency [11] | Potency [12]
1 | CS(=O)(=O)N1CCC2(CC1)CN(Cc1ccc(C#N)cc1)C2 | > 11.4 µM (inactive) | -16.8% (inactive) | -16.5% (inactive) | > 46 µM (inactive) | inactive | inactive | 4.04% (inactive) | 9.72 | 16.5 | inactive | – | – | – | –
2 | COc1ccccc1CN1CCCC2(CCN(C(=O)c3cccc(F)c3)CC2)C1 | > 11.4 µM (inactive) | -7.36% (inactive) | – | > 46 µM (inactive) | inactive | inactive | 0.576% (inactive) | 3.85 | 7.25 | inactive | 1.24% (inactive) | – | – | –
3 | COCC(=O)N1CCC[C@@]2(CCN(C(=O)Nc3ccccc3)C2)C1 | > 11.4 µM (inactive) | -5.16% (inactive) | 1.53% (inactive) | > 46 µM (inactive) | inactive | inactive | 5.08% (inactive) | 3.08 | 10.8 | inactive | – | – | – | –
4 | O=C(c1cc(C(F)(F)F)cc(C(F)(F)F)c1)N1CCC2(CCCN(Cc3ccccc3)C2)CC1 | > 11.4 µM (inactive) | 15.8% (inactive) | – | > 46 µM (inactive) | inactive | inactive | -0.673% (inactive) | 4.9 | 5.21 | inactive | -0.518% (inactive) | – | – | –
5 | CC(C)CN1CC2(CCN(C(=O)c3csnn3)CC2)C1 | > 11.4 µM (inactive) | -4.73% (inactive) | – | > 46 µM (inactive) | inactive | inactive | -0.802% (inactive) | -2.36 | -0.0505 | inactive | 4.77% (inactive) | – | – | –
6 | CC(=O)N1CCC2(CCCN(c3ccncc3)C2)CC1 | > 11.4 µM (inactive) | -16.6% (inactive) | – | > 46 µM (inactive) | inactive | inactive | 4.08% (inactive) | 1.51 | 7.47 | inactive | -5.29% (inactive) | – | – | –
7 | O=C(c1ccncc1)N1CCC2(CCCN(c3ccccn3)C2)CC1 | > 11.4 µM (inactive) | -11.7% (inactive) | – | > 46 µM (inactive) | inactive | inactive | 7.75% (inactive) | 10.2 | 19.9 | inactive | 4.12% (inactive) | – | – | –
8 | COc1ccc(Oc2ncc3nc(-c4cn(C)c5ccccc45)c(=O)n(CCC#N)c3n2)cc1 | > 11.4 µM (inactive) | -1.79% (inactive) | -2.24% (inactive) | > 46 µM (inactive) | inactive | inactive | -4.32% (inactive) | 27.8 | 26.1 | inactive | – | > 9.22 µM (inactive) | inactive | 3.16 µM (active)
9 | O=C(c1ccncc1)N1CCC2(CCCN(c3ccncc3)C2)CC1 | > 11.4 µM (inactive) | -3.65% (inactive) | – | > 46 µM (inactive) | inactive | inactive | 0.736% (inactive) | -10.7 | -8.67 | inactive | -4.53% (inactive) | – | – | –
10 | COc1ccc(C(=O)N2CCC3(CCCN(Cc4ccc(C#N)cc4)C3)CC2)cc1 | > 11.4 µM (inactive) | 16.7% (inactive) | – | > 46 µM (inactive) | inactive | inactive | -2.89% (inactive) | -1.58 | -2.86 | inactive | 2.1% (inactive) | – | – | –
11 | COc1ccc(C(=O)N2CCC3(CCCN(c4ccccc4)C3)CC2)cc1 | > 11.4 µM (inactive) | -1.35% (inactive) | – | > 46 µM (inactive) | inactive | inactive | -17.3% (inactive) | 1.98 | -15 | inactive | -0.767% (inactive) | – | – | –
12 | CS(=O)(=O)N1CCC2(CCCN(Cc3ccccc3)C2)CC1 | > 11.4 µM (inactive) | -13.8% (inactive) | – | > 46 µM (inactive) | inactive | inactive | 0.839% (inactive) | 10.5 | 13.7 | inactive | -2.17% (inactive) | – | – | –
13 | N#Cc1ccc(CN2CCC3(CC2)CCN(C(=O)c2cccc(F)c2)CC3)cc1 | > 11.4 µM (inactive) | 3.84% (inactive) | – | > 46 µM (inactive) | inactive | inactive | 1.66% (inactive) | 7.59 | 9.63 | inactive | 8.5% (inactive) | – | – | –
14 | Cc1noc(C)c1C(=O)N1CCC2(CC1)CCN(c1ccccn1)CC2 | > 11.4 µM (inactive) | 0.789% (inactive) | – | > 46 µM (inactive) | inactive | inactive | 5.25% (inactive) | 8.43 | 16.7 | inactive | -0.0391% (inactive) | – | – | –
15 | COc1ccccc1CN1CC2(CCN(C(=O)c3cccc(F)c3)CC2)C1 | > 11.4 µM (inactive) | -3.72% (inactive) | – | > 46 µM (inactive) | inactive | inactive | 3.26% (inactive) | 8.06 | 13.5 | inactive | 0.108% (inactive) | – | – | –
16 | N#Cc1ccc(CN2CCCC3(CCN(C(=O)c4ccco4)CC3)C2)cc1 | > 11.4 µM (inactive) | -7.19% (inactive) | – | > 46 µM (inactive) | inactive | inactive | -5.76% (inactive) | -5.31 | -10.9 | inactive | 4.81% (inactive) | – | – | –
17 | O=C(c1ccncc1)N1CCC2(CCCN(Cc3nccs3)C2)CC1 | > 11.4 µM (inactive) | -14.3% (inactive) | – | > 46 µM (inactive) | inactive | inactive | 6% (inactive) | 2.79 | 11.6 | inactive | 7.31% (inactive) | – | – | –
